This is one part of a sample in which hits are shown more often than they occur.
TDP-43 rescue: inhibitors of TDP-43 toxicity in yeast. yeast TDP-43 toxicity rescue, BacTiter-Glo growth, 24 h. Potency, µM (series often up to 46.1 µM), actives largely listed as activators. 0.45% of 45,000 active; active = well fitted activation curve with a large enough effect; also: 0% is about no effect; nearly all actives have a fitted effect of over 55% in size
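TDP-43-expressing yeast, pregrown in raffinose, seeded at OD600 0.02 in galactose medium with compound for 24 hr at 30 deg C. Growth read by BacTiter-Glo luminescence, so rescue of toxicity appears as activation.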
Active calls of the source: *; i = inactive. Potency is read from the fitted curve at half-maximal effect.

SMILES	TDP-43 rescue
COc1cc(-c2cc3nc(NCc4cccc(Cl)c4)ccn3n2)cc(OC)c1OC	14µM*
NS(=O)(=O)c1ccc(CCNC(=O)CSc2ncnc3ccccc23)cc1	i
CCCc1nnc2c(N(C)S(=O)(=O)c3ccc(C)cc3)nc3ccccc3n12	i
Cc1ccc(OCC(=O)O/N=C(\N)c2cccc([N+](=O)[O-])c2)cc1C	i
CCCCCOc1ccccc1CN1C(=O)C(=O)c2cc(C)ccc21	i
COc1ccc(CCNC(=O)c2ccc3c(c2)N(Cc2ccc(F)cc2)C(=O)c2ccccc2S3(=O)=O)cc1OC	i
COc1cc(C(=O)Nc2sc3c(c2C#N)CCCC3)c(Br)c(OC)c1OC	i
CC(C)Cc1csc(NC(=O)c2ccc(F)cc2)c1C(=O)O	i
CC(=O)c1cc(C#N)c(N(C)Cc2ccccc2)nc1C	i
CCOC(=O)c1c(NC(=O)c2cc(OCC)c(OCC)c(OCC)c2)sc2c1CCCCC2	i
COc1cccc(NC(=O)C2CCCN(c3nnc(-n4c(C)ccc4C)s3)C2)c1 (stereo not given)	i
Cc1ccccc1-c1cc2nc(NCCOc3ccccc3)n(C)c(=O)c2s1	i
COc1ccc(S(=O)(=O)Nc2cc(C(=O)NCCCN3CCOCC3)ccc2N2CCOCC2)cc1	i
Cc1ccccc1NC(=O)Cn1c(=O)n(CCC(=O)NCc2ccc3c(c2)OCO3)c(=O)c2sccc21	i
O=C(Nc1ccc(F)cc1)C(Cc1ccccc1)n1cccc1 (stereo not given)	13µM*
O=C(COC(=O)CNC(=O)c1ccccc1)NC1CCCCC1	i
CN(Cc1ccccc1)c1oc(-c2ccco2)nc1C#N	14µM*
Cc1cc2c(c(N3CCOCC3)n1)C(=O)OC2	i
CCOC(=O)c1c(CC(C)C)csc1NC=O	16µM*
CCOc1ccccc1NC(=O)CSC1=NN2CCCC(=O)N=C2S1	i
Cc1nn(-c2ccccc2)c(N)c1Sc1ccc([N+](=O)[O-])cc1	14µM*
Cc1ccccc1C(=O)N(Cc1sccc1C)C1CCS(=O)(=O)C1 (stereo not given)	i
N/C(=N\OC(=O)CC1CCCCC1)c1ccc([N+](=O)[O-])cc1	18µM*
COc1ccc2c(C)cc(SCC(=O)Nc3nsc(-c4ccccc4C)n3)nc2c1	i
Cc1cc(OCC(=O)Nc2cc(-c3nc4ccccc4[nH]3)ccc2C)ccc1Cl	i
SMILES	TDP-43 rescue
C/C(=N\Nc1ccc(Cl)c(C(=O)O)c1)c1cccc2ccccc12	i
O=C(Nc1ccccc1C(=O)N/N=C/c1ccccc1)c1ccco1	i
CC1CCN(CC(C)OC(=O)c2ccco2)CC1 (stereo not given)	i
Cc1ccc(-c2nc3c4cnn(-c5cc(Cl)ccc5Cl)c4ncn3n2)cc1	i
CN1CCN(c2oc(/C=C/c3ccc(F)cc3)nc2C#N)CC1	i
Cc1ccccc1-c1cc2nc(NCCCN(C)C)n(C)c(=O)c2s1	i
CC(C)(C)c1n[nH]c(=S)n(/N=C/c2cccs2)c1=O	i
O=C(NCC1CCN(C(=O)c2c(F)c(F)c(F)c(F)c2F)CC1)c1c(F)c(F)c(F)c(F)c1F	18µM*
COc1ccccc1OCCn1c(COc2cc(C)ccc2C)nc2ccccc21	i
CC(=O)c1c(C)[nH]c(C(=O)CSc2nnc(-c3ccco3)o2)c1C	i
Cc1ccc(C)c(Cn2c(=O)n(CCCCCC(=O)NCc3ccc4c(c3)OCO4)c(=O)c3sccc32)c1	i
O=C(CNC(=O)C1COc2ccccc2O1)N/N=C\c1cccc(O)c1 (stereo not given)	i
CCc1ccccc1NC(=O)CC1NCCNC1=O (stereo not given)	i
COc1ccc(Cl)cc1NC(=O)CSC1=NN2CCCC(=O)N=C2S1	14µM*
O=C(Nc1cccc(Cl)c1)N1Cc2ccccc2Oc2ncccc21	i
CC1=C(C(=O)N2CCN(c3cccc(C)c3C)CC2)C2(CCCCC2)OC1=O	i
Cc1cc2c(c(SCC(=O)NCc3ccccc3Cl)n1)C(=O)OC2	i
CC1=C(C(=O)NC(C)CCc2ccccc2)C2(CCC(C)CC2)OC1=O (stereo not given)	i
Cc1c(C(=O)N(Cc2ccc(N(C)C)cc2)Cc2ccco2)oc2cc(Br)ccc12	i
CCOC(=O)C1CCN(C(=O)/C=C/c2cccs2)CC1	i
CN(Cc1ccc(F)cc1)C(=O)COc1ccccc1-c1ccccc1	25µM*
CCCSc1ncc(Cl)c(C(=O)N2CCN(c3cccc(Cl)c3)CC2)n1	i
Cc1ccsc1CN(C(=O)c1ccc(OCC(C)C)cc1)C1CCS(=O)(=O)C1 (stereo not given)	i
COc1cccc(C(=O)NCCCNC(=O)c2ccccn2)c1	i
CN(CC1COc2ccccc2O1)C(=S)Nc1ccccc1F (stereo not given)	11µM*
COc1ccc(C)cc1Nc1nc(-c2c[nH]c3ccccc23)cs1	i
Cc1ccc(C)c(CN2C(=O)c3ccccc3S(=O)(=O)c3ccc(C(=O)N(C)C4CCCCC4)cc32)c1	i
